According to ChEMBL document CHEMBL3433997, “St. Jude Leishmania screening dataset” (2016):

These compounds were tested against Solute carrier family 2, facilitated glucose transporter member 1 (Homo sapiens) (UniProt P11166) (assay: ST_JUDE_LEISH: Cytotoxicity at 2uM final concentration against transgenic Leishmania Mexicana promastigotes LmGLUT1 that are glucose transport deficient and complemented with the human glucose transporter GLUT1. Activity is measured by DNA content using SYBR green in vitro).
Sequence of Solute carrier family 2, facilitated glucose transporter member 1 (Homo sapiens) (P11166 whole entry): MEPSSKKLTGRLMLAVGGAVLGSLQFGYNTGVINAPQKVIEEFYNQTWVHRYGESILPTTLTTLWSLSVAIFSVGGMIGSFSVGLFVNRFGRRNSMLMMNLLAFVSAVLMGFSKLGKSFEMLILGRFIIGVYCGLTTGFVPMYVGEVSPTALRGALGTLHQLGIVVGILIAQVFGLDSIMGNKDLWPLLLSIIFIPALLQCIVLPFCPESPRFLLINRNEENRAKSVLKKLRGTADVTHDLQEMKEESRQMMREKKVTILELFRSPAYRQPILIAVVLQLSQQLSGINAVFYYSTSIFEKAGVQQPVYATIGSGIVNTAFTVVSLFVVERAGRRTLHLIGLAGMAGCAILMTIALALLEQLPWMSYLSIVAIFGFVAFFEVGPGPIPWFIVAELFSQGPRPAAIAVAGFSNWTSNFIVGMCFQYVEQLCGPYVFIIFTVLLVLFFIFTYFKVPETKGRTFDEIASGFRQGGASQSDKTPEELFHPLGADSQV
Format: functional
`Cc1nc(NCCc2c[nH]cn2)cc(NCc2ccccc2)n1` showed an inhibition of 3.83%. `Oc1ccc(Cl)cc1Nc1nc(C(F)(F)F)nc2ccccc12` was tested, and the inhibition was 1.75%. `COc1cc(Nc2nccc(NCC(O)c3ccc(C(F)(F)F)cc3)n2)cc(OC)c1OC` (stereo not given) gave an inhibition of 1.6%. `O=C(Nc1cccc(F)c1)c1ccc(C(=O)NC2CCN(CC3CCCCC3)CC2)cc1` was tested, and the inhibition was 1.87%. In the case of `FC(F)(F)c1ccc2[nH]c(-c3cccc(-c4ccc(CNCC5CCCO5)cc4)c3)nc2c1` (stereo not given), the inhibition is reported as 11.3%. `O=C(Cc1cn(-c2ccccc2)nc1-c1ccc(Cl)cc1)Nc1nccs1` was tested, and the inhibition was 7.92%. In the case of `COc1cc2nc(N3CCC(CNC(=O)c4ccc(-c5ccc(C(=O)N(C)C)cc5)cc4)CC3)nc(N)c2cc1OC`, the inhibition is reported as 1.96%. For `CCc1cccc(-n2c(=O)c3cccnc3n2CC(=O)NCc2ccccc2Cl)c1`, the inhibition was 9.08%. For `Cc1[nH]c(C)c(-c2ccc(OCc3cc(F)cc(F)c3)nc2)c(=O)c1Cl`, the inhibition was 5.4%. With `COc1ccccc1CCC(C)(C)NC(=O)CC(CCc1ccccc1)Nc1ccc(C#N)c2ccccc12` (stereo not given) the inhibition was -0.97%. `CN1CCN(c2ncnc3ccc(NC(=O)Nc4ccc(Cl)c(Cl)c4)cc23)CC1` gave an inhibition of 5%. Work on `O=C(/C=C/c1ccc(Cl)c(Cl)c1)NCCCCN1CCCN(C(=O)Nc2ccc(Cl)c(Cl)c2)CC1` yielded an inhibition of -2.19%. `O=C(NCc1ccccc1)Nc1cccc(-c2cccc(-c3nc4cc(C(F)(F)F)ccc4[nH]3)c2)c1` was tested, and the inhibition was 4.49%. Compound `COc1ccc(N2CCN(C(CNC(=O)C3CCCCC3)c3ccc4c(c3)OCO4)CC2)cc1` (stereo not given) has an inhibition of 3.65%. `CC(C)(C)OC(=O)NCCc1cccc(-c2c[nH]c3ncc(-c4cccc(NS(C)(=O)=O)c4)cc23)c1` was tested, and the inhibition was -0.22%. `CCCNC(=O)c1cncc(-c2ccc(CNC3Cc4ccccc4C3)cc2)c1` was tested, and the inhibition was 0%. Work on `CS(=O)(=O)c1ccc(-c2cncc(Cl)n2)cc1` yielded an inhibition of 3.73%. `COCCNCc1cccc(-c2ccc3nccc(Nc4cc(O)ccc4C)c3c2)c1` was tested, and the inhibition was 3.68%. Compound `COc1cc2ccccc2c(OC)c1CCNCCCCNCCc1c(OC)cc2ccccc2c1OC` has an inhibition of 10.9%. In the case of `O=C(Nc1ccccc1Cc1ccccc1)c1ccccc1[N+](=O)[O-]`, the inhibition is reported as -1.08%. Compound `COc1cc(NC(=O)N2CCOC(CCN3CCC(c4ccccc4)CC3)(c3ccc(Cl)c(Cl)c3)C2)cc(OC)c1` (stereo not given) has an inhibition of 0.76%. Work on `Oc1ccccc1N1CCN(c2ccc(-c3nc4ccccc4[nH]3)cn2)CC1` yielded an inhibition of 2.48%. With `CN(C)C(=O)c1ccc(CN(Cc2ccc3c(c2)OCCO3)Cc2ccc3c(c2)OCO3)cc1` the inhibition was 3.62%. `COc1ccc(CNCc2ccc(-c3cccc(-c4nc5cc(C(F)(F)F)ccc5[nH]4)c3)cc2)cc1` showed an inhibition of -1.07%. Compound `O=C(Nc1ccc(-c2nc3ccccc3[nH]2)cc1)C1CCN(Cc2ccc(F)cc2)CC1` has an inhibition of 41.4%. Work on `CC(C)c1ncc(-c2ccncc2)c(C2CCC(CNC(=O)c3cccnc3)CC2)n1` (stereo not given) yielded an inhibition of 3.2%. For `Cc1nc2ccc(NC(=O)c3cc(S(=O)(=O)N(C)C)ccc3Cl)cc2s1`, the inhibition was 10.4%. In the case of `CC(C)CC(C)NC(=O)C1Cc2c([nH]c3ccc(F)cc23)C2(CCN(Cc3ccccc3)CC2)N1` (stereo not given), the inhibition is reported as 7.56%. For `COc1c(C2CCN(CCCCNC(=O)c3cc(-c4ccc(Cl)cc4)oc3C)CC2)ccc2c1CCCC2`, the inhibition was 9.04%. `N#Cc1ccc2c(c1)CCN(CCC1CCC(NC(=O)Nc3cnc4ccccc4c3)CC1)C2` (stereo not given) was tested, and the inhibition was 2.8%. For `CC(C)CNCc1ccc(-c2cccc(CN(CCN(C)C)C(=O)CCC3CCCC3)c2)cc1`, the inhibition was 30%. In the case of `COc1ccc(Br)cc1C1Nc2ccc3ccccc3c2C2=C1C(=O)CC(c1ccccc1)C2` (stereo not given), the inhibition is reported as 1.86%. Compound `COc1ccc(/C=C/C(=O)NCCCCCN2CCC(c3c[nH]c4ccccc34)CC2)cc1O` has an inhibition of 12.1%. `CC(Cc1ccc(CN(CC(N)=O)Cc2ccc(CC(C)NCCc3cccc(Cl)c3)cc2)cc1)NCCc1cccc(Cl)c1` (stereo not given) gave an inhibition of 3.67%. For `CC(C)(C)c1ccc(NC(=O)c2ccc(CN3CCCN(Cc4cccc(O)c4)CC3)cc2)cc1`, the inhibition was 0.52%. With `COc1ccc(C2=[N+]([O-])c3ccccc3C2=O)cc1` the inhibition was 0.97%. For `COc1ccc2nccc([C@@H](O)CN3CCC(NCCOc4ccc(F)cc4[N+](=O)[O-])CC3)c2c1`, the inhibition was -1.59%. In the case of `CCOc1ccc(-c2nonc2NC(=O)c2ccccc2OC)cc1OCC`, the inhibition is reported as 3.08%. For `CC(=O)Nc1ccc(C(=O)Nc2cccc(-c3cccc(-c4nc5cc(C(F)(F)F)ccc5[nH]4)c3)c2)cn1`, the inhibition was -0.64%. `CC(=O)Nc1ccc(C2NC(=O)NC(c3ccccc3)=C2c2nc3ccccc3s2)cc1` (stereo not given) showed an inhibition of 3.15%.

Each compound was assayed against Hexose transporter 1 (Plasmodium falciparum) (UniProt O97467) (assay: ST_JUDE_LEISH: Cytotoxicity at 2uM final concentration against transgenic Leishmania Mexicana promastigotes LmPfHT that are glucose transport deficient and complemented with the Plasmodium falciparum hexose transporter. Activity is measured by DNA content using SYBR green in vitro).
Format: functional
`Cc1nc(NCCc2c[nH]cn2)cc(NCc2ccccc2)n1` was tested, and the inhibition was 3.44%. With `Oc1ccc(Cl)cc1Nc1nc(C(F)(F)F)nc2ccccc12` the inhibition was 1.98%. `COc1cc(Nc2nccc(NCC(O)c3ccc(C(F)(F)F)cc3)n2)cc(OC)c1OC` (stereo not given) showed an inhibition of 2.84%. `O=C(Nc1cccc(F)c1)c1ccc(C(=O)NC2CCN(CC3CCCCC3)CC2)cc1` showed an inhibition of 5.33%. For `FC(F)(F)c1ccc2[nH]c(-c3cccc(-c4ccc(CNCC5CCCO5)cc4)c3)nc2c1` (stereo not given), the inhibition was 8.39%. For `O=C(Cc1cn(-c2ccccc2)nc1-c1ccc(Cl)cc1)Nc1nccs1`, the inhibition was 8.35%. For `COc1cc2nc(N3CCC(CNC(=O)c4ccc(-c5ccc(C(=O)N(C)C)cc5)cc4)CC3)nc(N)c2cc1OC`, the inhibition was 0.11%. In the case of `CCc1cccc(-n2c(=O)c3cccnc3n2CC(=O)NCc2ccccc2Cl)c1`, the inhibition is reported as 9.17%. `Cc1[nH]c(C)c(-c2ccc(OCc3cc(F)cc(F)c3)nc2)c(=O)c1Cl` was tested, and the inhibition was 4.58%. `COc1ccccc1CCC(C)(C)NC(=O)CC(CCc1ccccc1)Nc1ccc(C#N)c2ccccc12` (stereo not given) showed an inhibition of -0.79%. For `CN1CCN(c2ncnc3ccc(NC(=O)Nc4ccc(Cl)c(Cl)c4)cc23)CC1`, the inhibition was 2.35%. Compound `O=C(/C=C/c1ccc(Cl)c(Cl)c1)NCCCCN1CCCN(C(=O)Nc2ccc(Cl)c(Cl)c2)CC1` has an inhibition of 0.32%. `O=C(NCc1ccccc1)Nc1cccc(-c2cccc(-c3nc4cc(C(F)(F)F)ccc4[nH]3)c2)c1` was tested, and the inhibition was 4.71%. Compound `COc1ccc(N2CCN(C(CNC(=O)C3CCCCC3)c3ccc4c(c3)OCO4)CC2)cc1` (stereo not given) has an inhibition of 4.28%. With `CC(C)(C)OC(=O)NCCc1cccc(-c2c[nH]c3ncc(-c4cccc(NS(C)(=O)=O)c4)cc23)c1` the inhibition was -2.71%. With `CCCNC(=O)c1cncc(-c2ccc(CNC3Cc4ccccc4C3)cc2)c1` the inhibition was 0.51%. In the case of `CS(=O)(=O)c1ccc(-c2cncc(Cl)n2)cc1`, the inhibition is reported as 3.42%. `COCCNCc1cccc(-c2ccc3nccc(Nc4cc(O)ccc4C)c3c2)c1` showed an inhibition of 4.21%. `COc1cc2ccccc2c(OC)c1CCNCCCCNCCc1c(OC)cc2ccccc2c1OC` gave an inhibition of 12.1%. With `O=C(Nc1ccccc1Cc1ccccc1)c1ccccc1[N+](=O)[O-]` the inhibition was -2.27%. `COc1cc(NC(=O)N2CCOC(CCN3CCC(c4ccccc4)CC3)(c3ccc(Cl)c(Cl)c3)C2)cc(OC)c1` (stereo not given) was tested, and the inhibition was 1.73%. `Oc1ccccc1N1CCN(c2ccc(-c3nc4ccccc4[nH]3)cn2)CC1` gave an inhibition of 1.99%. Work on `CN(C)C(=O)c1ccc(CN(Cc2ccc3c(c2)OCCO3)Cc2ccc3c(c2)OCO3)cc1` yielded an inhibition of 3.62%. Work on `COc1ccc(CNCc2ccc(-c3cccc(-c4nc5cc(C(F)(F)F)ccc5[nH]4)c3)cc2)cc1` yielded an inhibition of -0.35%. `O=C(Nc1ccc(-c2nc3ccccc3[nH]2)cc1)C1CCN(Cc2ccc(F)cc2)CC1` showed an inhibition of 44.9%. `CC(C)c1ncc(-c2ccncc2)c(C2CCC(CNC(=O)c3cccnc3)CC2)n1` (stereo not given) showed an inhibition of 1.25%. Work on `Cc1nc2ccc(NC(=O)c3cc(S(=O)(=O)N(C)C)ccc3Cl)cc2s1` yielded an inhibition of 10.6%. In the case of `CC(C)CC(C)NC(=O)C1Cc2c([nH]c3ccc(F)cc23)C2(CCN(Cc3ccccc3)CC2)N1` (stereo not given), the inhibition is reported as 12.3%. For `COc1c(C2CCN(CCCCNC(=O)c3cc(-c4ccc(Cl)cc4)oc3C)CC2)ccc2c1CCCC2`, the inhibition was 9.78%. With `N#Cc1ccc2c(c1)CCN(CCC1CCC(NC(=O)Nc3cnc4ccccc4c3)CC1)C2` (stereo not given) the inhibition was 3.15%. For `CC(C)CNCc1ccc(-c2cccc(CN(CCN(C)C)C(=O)CCC3CCCC3)c2)cc1`, the inhibition was 23.7%. In the case of `COc1ccc(Br)cc1C1Nc2ccc3ccccc3c2C2=C1C(=O)CC(c1ccccc1)C2` (stereo not given), the inhibition is reported as 2.25%. Work on `COc1ccc(/C=C/C(=O)NCCCCCN2CCC(c3c[nH]c4ccccc34)CC2)cc1O` yielded an inhibition of 9.97%. In the case of `CC(Cc1ccc(CN(CC(N)=O)Cc2ccc(CC(C)NCCc3cccc(Cl)c3)cc2)cc1)NCCc1cccc(Cl)c1` (stereo not given), the inhibition is reported as -0.2%. `CC(C)(C)c1ccc(NC(=O)c2ccc(CN3CCCN(Cc4cccc(O)c4)CC3)cc2)cc1` showed an inhibition of 0.08%. In the case of `COc1ccc(C2=[N+]([O-])c3ccccc3C2=O)cc1`, the inhibition is reported as 0.24%. In the case of `COc1ccc2nccc([C@@H](O)CN3CCC(NCCOc4ccc(F)cc4[N+](=O)[O-])CC3)c2c1`, the inhibition is reported as -1%. `CCOc1ccc(-c2nonc2NC(=O)c2ccccc2OC)cc1OCC` showed an inhibition of 2.92%. With `CC(=O)Nc1ccc(C(=O)Nc2cccc(-c3cccc(-c4nc5cc(C(F)(F)F)ccc5[nH]4)c3)c2)cn1` the inhibition was -2.32%. Work on `CC(=O)Nc1ccc(C2NC(=O)NC(c3ccccc3)=C2c2nc3ccccc3s2)cc1` (stereo not given) yielded an inhibition of 0.83%.
